Hits are enriched below; roughly 1.1% of the tested compounds scored in any of these assays.
N-glyco inh = increase of ERlucT glycosylation luciferase signal, primary screen, N-linked glycosylation inhibitor project, D54 ERlucT cells, luminescence, set 2. reporter increase, % at 12.5 µM. D54 ERlucT glycosylation luciferase reporter, 24 h; percent of 100 nM tunicamycin response. hit rate 0.23% among 360,000. AID 588692, 2011;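 active = mean luciferase reporter signal, scaled so untreated is 0 and the glycosylation-blocking control 100, at or above a set limit in every replicate; inconclusive = mean reaches the limit but not every replicate does; inactive = mean below the limit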;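 note: luciferase carries N-glycosylation sites so blocking glycosylation raises the light; 0% = median of neutral control wells and 100% = median of 100 nM tunicamycin wells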
HDAC3 inhib = HDAC3 deacetylase inhibitors, primary screen, biochemical, fluorescence, cell-free homogeneous. AID 2718, 2010. recombinant HDAC3, fluorogenic peptide/trypsin coupled. Histone deacetylase 3 (Homo sapiens), O15379. hit rate 0.15% among 320,000. inhibition, % at 8.3 µM; in the data active = inhibition above about 26%, passing the limit was not always enough; inconclusive = no clear call, values can overlap the other calls
Target sequence (O15379 whole entry, looked up): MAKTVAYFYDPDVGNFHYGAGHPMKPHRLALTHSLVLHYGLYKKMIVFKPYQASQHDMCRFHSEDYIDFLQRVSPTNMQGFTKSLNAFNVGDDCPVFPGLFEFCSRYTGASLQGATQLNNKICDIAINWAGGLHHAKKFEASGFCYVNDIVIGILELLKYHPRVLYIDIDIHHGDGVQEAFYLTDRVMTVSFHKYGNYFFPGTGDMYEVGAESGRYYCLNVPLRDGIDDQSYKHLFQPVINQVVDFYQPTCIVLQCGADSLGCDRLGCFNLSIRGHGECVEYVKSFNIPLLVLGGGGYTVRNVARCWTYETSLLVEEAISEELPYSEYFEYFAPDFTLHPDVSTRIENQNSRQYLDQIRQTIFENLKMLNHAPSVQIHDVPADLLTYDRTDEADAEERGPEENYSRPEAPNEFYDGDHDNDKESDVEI
Keap1-Nrf2 PPI = Keap1-Nrf2 protein-protein interaction inhibitors, primary screen, biochemical, fluorescence polarization, single point; Keap1 Kelch-Nrf2 peptide fluorescence polarization, 1536-well; inhibition, % at 9.4 µM; hit rate 0.15% among 340,000; AID 504523, 2011; in the data active = inhibition above about 12%; inconclusive = no clear call, values can overlap the other calls; inactive = below about 7.3%;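 note: human Keap1 Kelch domain with fluorescein labeled Nrf2 9mer peptide probe; 0% = neutral control wells and 100% = peptide positive control; higher means more block of Keap1 binding to Nrf2 peptide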
NSD2 HMT inh = NSD2 histone methyltransferase inhibitors, primary screen, biochemical, AlphaScreen, single concentration, set 2; Histone-lysine N-methyltransferase NSD2 (Homo sapiens), O96028; NSD2 peptide methylation, 120 min; inhibition, % at 12.5 µM; hit rate 0.54% among 310,000; in the data active = inhibition above about 50%
LANA DNA inh = inhibitors of KSHV C-LANA binding to DNA, primary screen, biochemical, fluorescence polarization, FAM-LBS DNA, MBP-C-LANA, single point. hit rate 0.078% among 340,000. inhibition, % at 9 µM. Kaposi's sarcoma herpesvirus LANA C-terminal domain (residues 932-1162) DNA binding;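 active = highest replicate inhibition at or above 60% at 9 µM, even if other replicates fall short; inactive = all replicates below 60% inhibition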;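 note: 0% = neutral control wells and 100% = 4 µM acridine orange control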
Casp6 inh = human caspase-6 inhibitors, primary screen, biochemical, VEID-R110 fluorescence, single point, set 2. P55212. purified caspase-6, Z-VEID-R110 cleavage fluorescence. inhibition, % at 12.5 µM. hit rate 0.53% among 350,000. AID 686996, 2013;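 active = mean inhibition across replicates at least about 35%, with every replicate also reaching that limit, limit read from the data; inconclusive = only one of the two criteria met; inactive = neither criterion met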;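 note: 0% = median of neutral control wells and 100% = no fluorescence left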
Target sequence (P55212 24-179 limits assumed): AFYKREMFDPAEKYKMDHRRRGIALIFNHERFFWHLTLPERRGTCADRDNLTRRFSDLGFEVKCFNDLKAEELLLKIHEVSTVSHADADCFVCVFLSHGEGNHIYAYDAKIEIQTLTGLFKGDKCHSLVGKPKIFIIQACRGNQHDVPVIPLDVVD
Target sequence (P55212 194-293 limits assumed): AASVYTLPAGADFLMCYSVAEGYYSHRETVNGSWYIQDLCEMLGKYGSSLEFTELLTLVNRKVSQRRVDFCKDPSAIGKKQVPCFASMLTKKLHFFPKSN
* = called active by the depositor; ? = inconclusive; . = not tested or not shown.

SMILES | N-glyco inh | HDAC3 inhib | Keap1-Nrf2 PPI | NSD2 HMT inh | LANA DNA inh | Casp6 inh
O=C(COC(=O)Cc1ccc(Cl)c(Cl)c1)NCc1ccco1 | -1 | . | 0 | 0 | 0 | 7
O=C(OCC(=O)N1N=C(c2ccc(Cl)cc2)CC1c1ccco1)c1cncc(Br)c1 (stereo unspecified) | 0 | 8 | -10 | 1 | -1 | 41*
CCCOc1cc2c(C#N)c(N3CCCC3)nc(N)c2c(N)n1 | 5 | -6 | -4 | . | -1 | 39*
COc1ccccc1-c1ccc2c(c1)[C@H]1[C@H](CCN1C(=O)C1CCCC1)[C@@H](CO)N2 | . | . | . | . | . | 1
C=CC[C@@H](CC(=O)N[C@@H](CO)Cc1ccccc1)C(=O)N[C@H](COC(=O)[C@@H](CC=C)CC(=O)OC(C)(C)C)Cc1c[nH]c2ccccc12 | 0 | 37* | 0 | . | 0 | -1
CCCC(=O)Oc1ccc(N(C(=O)CCC)S(=O)(=O)c2cccc([N+](=O)[O-])c2)cc1 | 6 | 50* | -1 | 1 | -1 | .
CC(=O)N(C)c1ccc(N=Nc2c(C)[nH]n(-c3ccccc3)c2=O)cc1 | 2 | -4 | 0 | 17 | -1 | 1
COc1ccc(OC)c(Nc2nc(-c3c(C)nc4ncccn34)cs2)c1 | 42* | 5 | -3 | 2 | 0 | 0
CNC[C@H]1Oc2ccc(NC(=O)Nc3ccccc3)cc2CC(=O)N([C@H](C)CO)C[C@@H]1C | . | . | . | . | . | -2
CCOC(=O)c1ccc(-c2ccc(/C=N/NC(=O)CN(c3cccc(C)c3)S(C)(=O)=O)o2)cc1 | 28* | -3 | 0 | -2 | -1 | -1
O=C(NCC[C@H]1CC[C@H](NC(=O)C2CCC2)[C@H](CO)O1)c1cc(Cl)cc(Cl)c1 | . | . | . | . | . | -1
Cc1[nH]n(-c2ccccc2)c(=O)c1N=Nc1ccc2c(c1)OCO2 | -1 | 0 | -3 | 8 | 2 | -2
O=C(Nc1cc(F)ccc1F)N1[C@@H]2CNC[C@H]1C2c1ccc(-c2cccnc2)cc1 (stereo partly specified) | . | . | . | . | . | 2
O=C(c1cccnc1)N1C[C@@H]2[C@H](c3ccccc31)[C@@H](CO)N2C(=O)C1CCOCC1 | . | . | . | . | . | 3
Cc1noc(C)c1NC(=O)Nc1cccc2c1O[C@H](CN(C)C(=O)NC(C)C)[C@@H](C)CN([C@@H](C)CO)C2=O | . | . | . | . | . | 0
C[C@H]1CN([C@@H](C)CO)C(=O)Cc2cc(NC(=O)CCC(F)(F)F)ccc2O[C@H]1CN(C)C(=O)Nc1ccccc1 | . | . | . | . | . | -1
COC(=O)c1c(SCc2cccc3ccccc23)nc(=O)[nH]c1C | -1 | 2 | 5 | 4 | 3 | -2
CCCCCCCCCCCCCCCC[n+]1ccc(/C=N/O)cc1 | 87* | 9 | -4 | . | -3 | -88
O=C(c1ccccc1F)N1C[C@@H]2[C@H](c3ccccc31)[C@@H](CO)N2C(=O)c1ccccc1 | . | . | . | . | . | 1
CCOC(=O)CSc1n[nH]c(NC(=O)c2cccc(C)c2)n1 | -2 | 90* | -13 | 0 | 1 | .
COc1ccc(-c2csc(N(CCCN(C)C)C(=O)c3ccccc3C)n2)cc1 | -9 | ? | -2 | 17 | -2 | -33
COc1ccc2c(c1)[C@H]1[C@H](CO2)[C@H](c2ccccc2)[C@]2(C)C(=O)Nc3cc(C)ccc3C(=O)N12 | 51* | 8 | -1 | . | 1 | 2
Cc1ccc(NC(=O)c2cc(S(=O)(=O)N(C)C)ccc2N2CCCC2)cc1S(=O)(=O)N(C)C | 60* | 7 | 0 | 2 | 1 | 2
CCn1c2ccccc2c2cc(NC(=O)COc3ccccc3OC)ccc21 | 16 | 7 | -1 | -4 | 1 | .
CC(=O)c1cccc(Nc2c3c(nc4ccccc24)CCC3)c1 | 51* | 6 | 2 | -2 | -2 | -2
SMILES | N-glyco inh | HDAC3 inhib | Keap1-Nrf2 PPI | NSD2 HMT inh | LANA DNA inh | Casp6 inh
CCOc1cc(/C=C2\CCCC(C(=O)C(F)(F)F)=C2O)ccc1O | 19 | 35* | -4 | 13 | 2 | .
O=C(CN1C(=O)/C(=C/c2ccco2)SC1=S)Nc1ccc(C(=O)O)c(O)c1 | 0 | -2 | -9 | 135* | 108* | 73*
Cc1ccc(C(=O)NNC(=O)C2CCN(S(=O)(=O)c3ccc(C)cc3)CC2)cc1 | 2 | . | 3 | -2 | 0 | 2
CCS(=O)(=O)Nc1ccc2c(c1)C(=O)N(C)[C@H]1CC[C@H](CC(=O)NCCCN3CCOCC3)O[C@H]1CO2 | . | . | . | . | . | 39*
CCOc1ccc2oc(C(=O)OCC(=O)N(CC(C)C)c3c(N)n(Cc4ccccc4)c(=O)[nH]c3=O)c(C)c2c1 | -2 | . | -4 | -1 | 2 | 15
NC(=O)CC(NC(=O)Cc1ccc(Br)cc1)c1ccc(NC2CCCC2)c([N+](=O)[O-])c1 (stereo unspecified) | 38* | -2 | -4 | . | 1 | .
COCC(=O)Nc1ccc2c(c1)C(=O)N(C)[C@@H]1CC[C@H](CC(=O)NCc3ccccc3F)O[C@@H]1CO2 | . | . | . | . | . | 1
Cc1noc(C)c1S(=O)(=O)Nc1ccc2c(c1)C(=O)N([C@@H](C)CO)C[C@H](C)[C@@H](CN(C)C(=O)NC1CCCCC1)O2 | . | . | . | . | . | 1
CCOC(=O)c1ccc2nc(C)c(C)nc2c1 | 2 | 1 | -3 | 5 | 2 | -3
CCCN=Cc1c(CCC)[nH]n(-c2nc3ccccc3s2)c1=O | -1 | 1 | -1 | . | -1 | .
COc1cccc(-n2cc(C(=O)NCCCOC(C)C)c3ccccc3c2=O)c1 | -2 | 2 | -6 | -4 | 120* | -1
CCCNC(=O)N(C)C[C@@H]1Oc2ncc(C#Cc3ccncc3)cc2C(=O)N([C@H](C)CO)C[C@@H]1C | . | . | . | . | . | 1
CC(C)(C)OC(=O)[C@H](Cc1ccccc1)NC(=O)c1nc[nH]c1C(=O)N1CCc2ccccc2C1 | 33* | 8 | 1 | . | -1 | 2
COc1ccc(NC(=O)C(F)(OC)C(F)(F)F)c(OC)c1 (stereo unspecified) | 1 | 5 | -5 | -1 | 1 | 55*
CC(C)(C)NC(=O)C(=O)NN=C1CCCCCCCCCCC1 | 0 | -5 | 1 | -3 | -2 | 60*
COc1cccc(NS(=O)(=O)c2ccc3c(c2)C2C=CCC2C(c2ccc(C(=O)O)cc2)N3)c1 (stereo unspecified) | 0 | 6 | 7 | . | 104* | .
O=C(C[C@H]1C[C@@H]2c3cc(NC(=O)C4CCC4)ccc3O[C@@H]2[C@H](CO)O1)NCc1cccc(F)c1 | . | . | . | . | . | 4
c1ccc2c(c1)nc(N1CCOCC1)c1c3ccccc3[nH]c21 | 39* | -31 | 0 | -8 | -1 | 0
CN(Cc1ccccc1)C(=O)C1CCN(S(=O)(=O)c2ccc3nc4c(c(C(=O)O)c3c2)CCCC4)CC1 | -1 | 0 | -7 | 6 | 5 | 62*
